Reference: PubChem BioAssay (NCI)
This is part of a sample that, as a whole, favours compounds with a hit. Of some 83,000 tested, about 20% had one in any assay.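 In brief: 96-well plates, 48 h treatment, single concentration, percent growth endpoint.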 Unmarked numbers belong to inactive results. Active and inactive are the calls of the source. How the source made its calls: active means growth percent below 10; inactive means the rest.

Legend:
Test in all cases: NCI-60 one-dose screen, 48 h (100 = growth as untreated, 0 = no growth, -100 = all killed)
Conditions in all cases: 10 µM unless noted
NCI-H23 lung = test system: NCI-H23 lung
NCI-H226 lung = test system: NCI-H226 lung
NCI-H322M lung = test system: NCI-H322M lung
HOP-62 NSCLC = test system: HOP-62 NSCLC
NCI-H460 lung = test system: NCI-H460 lung
HOP-92 NSCLC = test system: HOP-92 NSCLC
NCI-H522 lung = test system: NCI-H522 lung
A549/ATCC NSCLC = test system: A549/ATCC NSCLC
786-0 renal = test system: 786-0 renal
COLO 205 colon = test system: COLO 205 colon
DU-145 prostate = test system: DU-145 prostate
K-562 leukemia = test system: K-562 leukemia
MALME-3M melanoma = test system: MALME-3M melanoma
MDA-MB-231 breast = test system: MDA-MB-231 breast
RXF 393 renal = test system: RXF 393 renal
SF-268 CNS = test system: SF-268 CNS
SF-295 CNS = test system: SF-295 CNS
SF-539 CNS = test system: SF-539 CNS
UACC-257 melanoma = test system: UACC-257 melanoma
M14 melanoma = test system: M14 melanoma

Compound	growth (NCI-H23 lung)	growth (NCI-H226 lung)	growth (NCI-H322M lung)	growth (HOP-62 NSCLC)	growth (NCI-H460 lung)	growth (HOP-92 NSCLC)	growth (NCI-H522 lung)	growth (A549/ATCC NSCLC)	growth (786-0 renal)	growth (COLO 205 colon)	growth (DU-145 prostate)	growth (K-562 leukemia)	growth (MALME-3M melanoma)	growth (MDA-MB-231 breast)	growth (RXF 393 renal)	growth (SF-268 CNS)	growth (SF-295 CNS)	growth (SF-539 CNS)	growth (UACC-257 melanoma)	growth (M14 melanoma)
Cc1cccc(/C=C/c2ccc(NC(=S)NCCCCN(C)C)cc2)c1	-99.7% (active)	-72.1% (active)	-91.1% (active)	-67.4% (active)	-85.5% (active)	-57.2% (active)	-73.7% (active)	-57.9% (active)	-57.4% (active)	-69.5% (active)	-82.7% (active)	3.99% (active)	-96.1% (active)	-94.4% (active)	-91.8% (active)	-52.4% (active)	-95.6% (active)	-86.4% (active)	-65.4% (active)	-64.4% (active)
Cc1nn(-c2ccccc2)c2ncn(CC(=O)N/N=C/c3ccccc3O)c(=O)c12	40.7%	47.6%	39.1%	27.4%	17.7%	55.8%	21%	38.9%	37.2%	10.3%	51.6%	26.5%	55.9%	35.9%	42.2%	38.9%	24.9%	46.7%	54.9%	45.2%
Fc1ccc(N2CC(Cn3c(C(F)(F)F)cc4c(Cl)ncnc43)C2)c(F)c1	-76% (active)	116%	45.7%	46.8%	-72.9% (active)	-7.85% (active)	9.73% (active)	108%	79.2%	65%	-6.58% (active)	-57% (active)	89.7%	-81.9% (active)	-51.1% (active)	-42% (active)	87.8%	50.2%	11.4%	-60.9% (active)
O=C1Nc2cc(-c3ccc(NS(=O)(=O)c4ccc(-c5ccccc5)cc4)cc3)ccc2/C1=C/c1ccc[nH]1	4.1% (active)	66.5%	47.3%	75.9%	3.38% (active)	16.1%	-11.8% (active)	10.5%	58.4%	0.446% (active)	-11.5% (active)	18.8%	50%	63.9%	-37.3% (active)	75.8%	30.9%	37.4%	58.9%	38%
O=C(Cn1c(/C=C/c2ccc([N+](=O)[O-])cc2)nc2ccccc2c1=O)Nc1ccccc1	54.9%	-0.971% (active)	67.2%	49%	52.5%	52.1%	79.5%	75.7%	47.2%	67.2%	78.6%	79.6%	85%	46.7%	27.4%	58.9%	72.2%	21.1%	101%	81.2%
NNc1ncnc2sc3c(c12)CCN(Cc1ccccc1)C3	73.2%	38.9%	40.9%	58%	37.3%	77.7%	2.62% (active)	75.1%	59.1%	16.6%	61.7%	19%	70.4%	40.8%	69.3%	43.8%	45.2%	52.8%	47%	62.9%
CCOC(=O)/C(F)=C/C1CC1C(c1ccccc1)c1ccccc1 (stereo not given)	73.8%	91.8%	80.6%	125%	38.7%	84.1%	94.8%	91.7%	93%	117%	106%	70.4%	81.2%	88.4%	77.2%	99.1%	88.7%	96.5%	105%	91.7%
Cc1cccc(NCC(=O)N2CCN(c3ncnc4c3cnn4-c3ccccc3)CC2)c1	58.4%	54.5%	69.3%	67.4%	65%	50.6%	-6.93% (active)	65.3%	80.8%	97.4%	75.4%	43.8%	72.8%	65%	76.3%	73.3%	46.6%	59.9%	66.9%	62.2%
COc1cccc(-c2ccc(/C=N/NC(=O)c3[nH]c4ccc(Br)cc4c3-c3ccccc3)s2)c1	-41.9% (active)	-1.63% (active)	49.1%	14.6%	-15.4% (active)	43.1%	-65.4% (active)	10.7%	-12.2% (active)	-28.7% (active)	2.3% (active)	15.7%	33.1%	-20.5% (active)	-63% (active)	-9.89% (active)	-46.2% (active)	-83.9% (active)	45.7%	-4.68% (active)
